HepG2 tox – kills HepG2 cells in TGF-b inhibitor counter-screen | HepG2 CAGA-GFP viability, ATP luminescence, 18 h | Potency, µM (titrated, usually from 46.1 µM), without a hit: top-dose activity change, negative = cytotoxicity, hits mostly cytotoxic | 410,000 tested, 0.76% active
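HepG2 CAGA-GFP cells (1000/well, DMEM with 1% FBS) received compound, then TGF-beta at 500 pg/mL final, and were incubated 18 hours at 37 degrees C. Viability was read by CellTiter-Glo luminescence. Media-only wells were set as complete cell-killing and DMSO as no toxicity.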
KB-V1 MDR tox – KB-V1 MDR subline cytotoxicity | Potency, µM (top dose mostly 46.1 µM), hits mostly cytotoxic | AID 1347076 | 400,000 tested, 3.4% active | KB-V1 MDR cells viability, CellTiter-Glo, 72 h; also: % is scaled to controls: 0 for no effect and ±100 for the full control effect; nearly all actives have a fitted effect of over 60% in size
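KB-V1 cells (P-gp-expressing MDR subline of KB-3-1) in phenol-red-free DMEM with 10% FBS were exposed to library compounds over a concentration series for 72 h at 37 degrees C. Viability read by CellTiter-Glo luminescence; concentration-effect curves fitted after normalization.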
ATXN2 expr inh – inhibitors of ATXN2 expression; AID 1745845; Potency, µM (highest dose often 57 µM), for inactives: top-dose activity change, negative = inhibition, usual class: inhibitors; 360,000 tested, 0.72% active; HEK-293 ATXN2-luciferase reporter, luminescence, 24 h; also: % is scaled to controls: 0 for no effect and ±100 for the full control effect; nearly all actives have a fitted effect of over 55% in size
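qHTS (up to 57 uM final) was run with 24 h compound exposure of reporter cells at 37 °C. Each well was multiplexed: SteadyGlo luminescence measured ATXN2-luciferase expression after a fluorogenic Gly-Phe-AFC viability readout (25 uM final).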
TGFb SMAD3 inh – blocks TGF-b signaling. HepG2 CAGA-GFP TGF-b/SMAD3 reporter, GFP fluorescence, 18 h; TGF-beta stimulated, 500 pg/mL final. Potency, µM (doses to about 46.1 µM), inactives show at the highest dose activity, negative = inhibition, usual class: inhibitors. 410,000 tested, 1.2% active. AID 588855; also: % is scaled to controls: 0 for no effect and ±100 for the full control effect; nearly all actives have a fitted effect of over 65% in size
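Inhibition was scored as loss of TGF-beta-induced (500 pg/mL final, 18 hours, 37 degrees C) GFP in HEPG2 cells carrying a CAGA-GFP reporter, in DMEM with 1% FBS. Well GFP was summed per cell; Activity was normalised to unstimulated and stimulated DMSO wells, then concentration-response fitting.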
S2 tox – cell viability loss in ATXN counter-screen; S2 cells (HEK-293 line with an ATXN2-luciferase reporter) viability, CellTiter-Fluor protease fluorescence, 24 h; Potency, µM (doses to about 56.7 µM), most hits filed as cytotoxic; 400,000 tested, 0.49% active; AID 651635; also: nearly all actives have a fitted effect of over 40% in size
KB-3-1 tox – KB-3-1 parental cell cytotoxicity | KB-3-1 viability, CellTiter-Glo ATP luminescence, 72 h | Potency, µM (series often up to 46.1 µM), hits mostly cytotoxic | 400,000 tested, 1.4% active | AID 1347075; also: % is scaled to controls: 0 for no effect and ±100 for the full control effect; nearly all actives have a fitted effect of over 60% in size
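Cytotoxicity in the drug-sensitive parental line KB-3-1 was scored as loss of CellTiter-Glo luminescence following 72 h incubation with compound. Values come from curve fitting of normalized concentration-response data.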
Numbers without * were called inactive; i = inactive; ? = inconclusive; . = no result given; [ ] = remark or other dose. The list is not random: actives were taken first. Their share in the collection is about 5.9%. Calls follow the shape of the dose curve; as a rule, active = well fitted curve in the direction sought with a large enough effect; inconclusive = small, poorly fitted or top-dose-only effect, or another doubt; inactive = no such curve, though single readings can be large; an effect the other way counts as inactive or inconclusive. Potency is read from the fitted curve at half-maximal effect.

SMILES	HepG2 tox	KB-V1 MDR tox	ATXN2 expr inh	TGFb SMAD3 inh	S2 tox	KB-3-1 tox
Cc1cccc(OCCCCn2c(C3CC(=O)N(c4ccc(C)cc4C)C3)nc3ccccc32)c1 (stereo not given)	-108.6%	?	?	10µM*	?	i
CCCCN(C(C)=O)c1ccc2c(c1)C1CC2CCN1C(=O)OCc1ccccc1 (stereo not given)	-26.6%	i	?	12.6µM*	?	i
CN(C)c1ccc(/C=C/N2C=CCc3c2ccc2ccccc32)cc1	-84.9%	?	.	7.08µM*	.	0.581µM*
CNC(=S)N/N=C/c1cn(Cc2ccc(F)cc2)c2ccccc12	-23.6%	14.6µM*	-23.3%	?	?	?
Cc1c(CCO)c(=O)n2c([nH]c3ccccc32)c1C#N	-12.7%	i	-18.1%	-3.8%	i	i
COc1ccc(/C=N/NC(=O)c2ccc(O)cc2)cc1CN1CCCc2ccccc21	-8.8%	i	1.7%	12.6µM*	i	i
Cc1ccc(Cl)cc1-c1ccc(C=Nc2ccc(N3CCOCC3)cc2)o1	-39.9%	i	?	11.2µM*	i	i
COc1cc(SSc2cc(OC)cc([N+](=O)[O-])c2N)c(N)c([N+](=O)[O-])c1	-57.6%	?	.	?	7.94µM*	?
OC(c1cccc(Cl)c1)c1nc(-c2ccc(Cl)cc2)cs1 (stereo not given)	12.6µM*	i	-24.8%	12.6µM*	i	i
Fc1ccc(-n2cc(-c3ccccc3)c3c(NN4CCOCC4)ncnc32)cc1	-53.3%	7.31µM*	-35.2%	-12.4%	i	?
Cc1ccc(C)c(N2CCN(C(=O)CN3CCSc4ccccc43)CC2)c1	-40.7%	?	-0.6%	?	i	i
COc1ccc2c(CNCC(C)c3ccccc3)c(C(=O)O)n(Cc3ccc(F)cc3Cl)c2c1 (stereo not given)	-15.3%	i	8.4%	0.0%	i	i
Cc1ccc(N2C(=O)CCSC23C(=O)N(Cc2ccccc2)c2ccccc23)cc1F (stereo not given)	-61.1%	?	.	?	.	i
O=C(Nc1cccc(Br)c1)N1CCC(CN2CCCCC2)CC1	-0.3%	i	-18.9%	-19.7%	i	i
COc1ccccc1-c1nnc(N)s1	18.6%	i	-4.2%	5.1%	i	i
Cc1ccc(C)c(Cn2c(=O)n(-c3ccc(F)cc3)c(=O)c3sc4ccccc4c32)c1	-23.4%	?	13.0%	-11.4%	i	i
Cn1cc([N+](=O)[O-])c(C(=O)NCc2cc3cc(Cl)ccc3[nH]2)n1	-0.5%	i	1.4%	-2.3%	i	9.2µM*
C(=C\c1ccccc1)/CSc1nnc(-c2ccncc2)n1Cc1ccco1	-20.3%	i	-4.5%	-24.6%	i	i
CCn1c(SCC(=O)NC(C)(C)C)nnc1-c1ccncc1	2.1%	i	-24.5%[11.3 µM]	-3.1%	i	i
CCc1nc(SCC(=O)c2ccc(Cl)s2)c2oc3ccccc3c2n1	-5.7%	?	-1.8%	27.7%	i	i
Cc1c(C(=O)NCc2cccc([N+](=O)[O-])c2)sc(=O)n1Cc1ccc(F)cc1	6.0%	?	-18.8%	-13.5%	i	i
Oc1ccc(/C=C/c2nc(-c3ccccc3O)n(-c3ccccc3)n2)c(O)c1	14.1µM*	.	.	11.2µM*	.	.
CCOc1ccc(-c2oc3cc(Cl)ccc3c(=O)c2O)cc1OC	-20.6%	?	0.8%	31.6%	i	i
COc1ccc(C2=NN(C(=O)CSc3ncccn3)C(c3cccc(OC)c3OC)C2)cc1 (stereo not given)	-16.4%	?	-18.2%	6.2%	i	i
CCOc1ccc(C(=O)C2CCN(CC(=O)Nc3ccccc3N3CCOCC3)CC2)cc1	-13.2%	?	?	14.1µM*	i	i
